Screening results: PubChem, several laboratories
Mcl1 Bid PPI = Mcl-1/Bid interaction inhibition; inhibition, % at 21.7 µM; 220,000 compounds, 0.97% hits; TR-FRET Mcl-1/Bid-Dy647 peptide binding, 1536-well;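 active = compounds that cut the binding signal by more than half at the single screening dose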;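 also: His-tagged Mcl-1 with europium anti-His antibody binding Bid BH3 peptide; 0% = Mcl-1 plus peptide wells and 100% = peptide-only wells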
Target sequence (Q07820 whole entry, looked up): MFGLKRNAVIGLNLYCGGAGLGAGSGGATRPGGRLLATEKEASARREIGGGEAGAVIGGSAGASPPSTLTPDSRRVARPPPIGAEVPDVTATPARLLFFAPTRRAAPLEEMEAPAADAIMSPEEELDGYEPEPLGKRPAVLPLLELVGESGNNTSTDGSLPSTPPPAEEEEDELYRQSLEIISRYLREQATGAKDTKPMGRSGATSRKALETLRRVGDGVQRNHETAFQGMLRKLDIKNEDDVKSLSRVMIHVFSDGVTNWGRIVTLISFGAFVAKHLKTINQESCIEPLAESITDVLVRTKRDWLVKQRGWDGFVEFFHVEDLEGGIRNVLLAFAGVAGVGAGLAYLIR
Mcl1-Noxa inh = Mcl-1/Noxa interaction inhibition. Q07820. TR-FRET Mcl-1/Noxa peptide binding, 2 h. inhibition, % at 21.7 µM. 220,000 compounds, 1.5% hits. AID 1022;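 active = compounds that cut the protein-peptide binding signal by more than 50% relative to plate controls in a single-dose test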;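 also: His-tagged Mcl-1 with rhodamine Noxa BH3 peptide and terbium anti-His antibody; 0% = Mcl-1 plus Noxa peptide wells and 100% = peptide-only wells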
Mcl-1 Bim block = disrupts Bim peptide binding to human Mcl-1 | Bead-based flow cytometry, Bim peptide-Mcl-1 binding | inhibition, % at 10 µM | 190,000 compounds, 0.1% hits | Q07820 | AID 1009; in the data active = inhibition above about 40%;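 also: 0% = no compound tracer wells and 100% = peptide blocker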
MCL1-BIM inh = inhibitors of human MCL1 binding to BIM-BH3 peptide; Q07820; GST-MCL1 / FITC-Bim-BH3 fluorescence polarization; inhibition, % at 10.9 µM; 320,000 compounds, 0.68% hits;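 active = inhibition above the mean inhibition of all tested compounds plus 3 SD, set per campaign, cut at about 40% in these data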;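 also: 0% = DMSO wells and 100% = unlabeled Bim-BH3 peptide control; higher means more loss of mP so more displacement of Bim peptide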
* marks the source's active call; other numbers are inactive results. This is a sample that favours compounds with a hit; in the whole collection about 2% have one here.

How did C=CCOc1ccc2ccccc2c1CNCCCN1CCOCC1 do in these assays?
Mcl1 Bid PPI: 0.0; Mcl1-Noxa inh: 17.9; Mcl-1 Bim block: 0.0; MCL1-BIM inh: 6.4

How did Cc1cc(Cl)ccc1NC(=S)N1CCN(Cc2ccc3c(c2)OCO3)CC1 do in these assays?
Mcl1 Bid PPI: -26.5; Mcl1-Noxa inh: 17.4; Mcl-1 Bim block: -2.0; MCL1-BIM inh: 2.8

What do the screens show for `Nc1nc(Cl)cc(N2CCC(c3cc(-c4ccc(Cl)cc4Cl)n[nH]3)CC2)n1`?
Mcl1 Bid PPI: -3.8; Mcl1-Noxa inh: 65.9*; Mcl-1 Bim block: 1.0; MCL1-BIM inh: -4.1

Results for CC1CCC(C(C)C)C2=C1C(C#N)(C#N)C(C#N)(C#N)C(c1ccccc1)N2 (stereo unspecified) ?
Mcl1 Bid PPI: -35.9; Mcl1-Noxa inh: 56.3*; Mcl-1 Bim block: 0.0; MCL1-BIM inh: 10.4

How did CCC(=O)N(CC)C1=C(O)c2ccccc2C(=O)C1=O do in these assays?
Mcl1 Bid PPI: -10.7; Mcl1-Noxa inh: 84.7*; Mcl-1 Bim block: 2.0; MCL1-BIM inh: 9.0

What do the screens show for `OCCN1CCN(c2nc(NCc3ccco3)c3ccccc3n2)CC1`?
Mcl1 Bid PPI: 0.6; Mcl1-Noxa inh: 50.8*; Mcl-1 Bim block: -1.0; MCL1-BIM inh: -3.9

What do the screens show for `Cc1cc(/C=N/NC(=O)c2cccs2)c(C)n1-c1ccccc1`?
Mcl1 Bid PPI: 87.3*; Mcl1-Noxa inh: 8.1; Mcl-1 Bim block: -136.0; MCL1-BIM inh: -2.0

How did COc1ccc(OCc2cc(C(=O)O)c(C)o2)cc1 do in these assays?
Mcl1 Bid PPI: -59.7; Mcl1-Noxa inh: 15.1; MCL1-BIM inh: 8.5

What do the screens show for `CCC(C)c1ccccc1NC(=O)C(C)NCCN(C)C` (stereo unspecified)?
Mcl1 Bid PPI: 59.7*; Mcl1-Noxa inh: 23.5; MCL1-BIM inh: -5.1

Results for C#CCOCCOCCOCCNc1nc(N2CCN(C(=O)[C@H](Cc3ccc(O)cc3)n3cc([C@@H](N)C(C)CC)nn3)CC2)nc(N2CCN(C(=O)[C@H](Cc3cc4ccccc4[nH]3)n3cc([C@@H](N)C(C)CC)nn3)CC2)n1 (stereo partly specified) ?
Mcl1 Bid PPI: 68.8*; Mcl1-Noxa inh: 43.6; Mcl-1 Bim block: -2.0; MCL1-BIM inh: 0.0

What do the screens show for `COc1ccc(NC(=O)CN(C)C(=O)CNC(=O)c2ccc3c(c2)OCO3)cc1`?
MCL1-BIM inh: 3.0

Results for Nc1nc(CSc2nc3ccccc3s2)nc(Nc2ccccc2)n1 ?
Mcl1 Bid PPI: 13.9; Mcl1-Noxa inh: 72.5*; Mcl-1 Bim block: -5.0; MCL1-BIM inh: 3.6

Results for Cc1ccccc1NC(=O)/C=C/c1ccc([N+](=O)[O-])s1 ?
Mcl1 Bid PPI: 51.8*; Mcl1-Noxa inh: 14.2; Mcl-1 Bim block: -6.0; MCL1-BIM inh: 0.0

Results for COCCCNC1=C(Cl)C(=O)c2ccccc2C1=O ?
Mcl1 Bid PPI: -40.9; Mcl1-Noxa inh: 25.1; MCL1-BIM inh: -1.6

How did NC(=O)COc1c(-c2ccccc2)oc2ccccc2c1=O do in these assays?
Mcl1 Bid PPI: 97.5*; Mcl1-Noxa inh: 16.6; Mcl-1 Bim block: 3.0; MCL1-BIM inh: 8.0

What do the screens show for `C#CCOCCOCCOCCNc1nc(N2CCN(C(=O)[C@H](Cc3cc4ccccc4[nH]3)n3cc([C@@H](N)C(C)CC)nn3)CC2)nc(N2CCN(C(=O)[C@H](Cc3cc4ccccc4[nH]3)n3cc([C@@H](N)Cc4ccc(O)cc4)nn3)CC2)n1` (stereo partly specified)?
Mcl1 Bid PPI: 85.4*; Mcl1-Noxa inh: 61.2*; Mcl-1 Bim block: 0.0; MCL1-BIM inh: -0.6

How did CCCCNC(=O)C1CCN(S(=O)(=O)N2CCCCCC2)CC1 do in these assays?
Mcl1 Bid PPI: -2.8; Mcl1-Noxa inh: 14.9; Mcl-1 Bim block: -1.0; MCL1-BIM inh: 0.9

Results for CC(=O)c1ccc(NC(=O)C(C)N2CCN(C/C=C/c3ccccc3)CC2)cc1 (stereo unspecified) ?
Mcl1 Bid PPI: -4.1; Mcl1-Noxa inh: 9.6; MCL1-BIM inh: -7.8

What do the screens show for `COC(=O)CCSCC(=O)N1N=C(c2ccc(Br)cc2)CC1c1cccc(OC)c1OC` (stereo unspecified)?
Mcl1 Bid PPI: -5.0; Mcl1-Noxa inh: -13.4; Mcl-1 Bim block: -2.0; MCL1-BIM inh: 8.1

How did O=[N+]([O-])c1cccc(N/N=C/c2cc([N+](=O)[O-])ccc2O)c1 do in these assays?
Mcl1 Bid PPI: -20.2; Mcl1-Noxa inh: 99.7*; Mcl-1 Bim block: 1.0; MCL1-BIM inh: 0.3

Results for CC1=C(C#N)C(=O)N(C2CCS(=O)(=O)C2)C(=O)/C1=C\c1ccco1 (stereo unspecified) ?
Mcl1 Bid PPI: 60.5*; Mcl1-Noxa inh: 109.6*; MCL1-BIM inh: 105.4*

What do the screens show for `Cc1ccc(-c2nc3c(c(=O)[nH]c(=O)n3Cc3ccccc3)n2C)s1`?
Mcl1 Bid PPI: 65.3*; Mcl1-Noxa inh: 14.9; MCL1-BIM inh: -4.1

How did O=C(COc1ccc(F)cc1)N1CCCc2ccccc21 do in these assays?
MCL1-BIM inh: 0.4

Results for Nc1nc(-c2ccco2)c(-c2ccco2)s1 ?
Mcl1 Bid PPI: -35.0; Mcl1-Noxa inh: 41.9; Mcl-1 Bim block: -3.0; MCL1-BIM inh: 24.9

What do the screens show for `O=C(NCc1ccco1)c1cccn2c(=O)c3cc4ccccc4cc3nc12`?
Mcl1 Bid PPI: 93.8*; Mcl1-Noxa inh: 47.2; Mcl-1 Bim block: 3.0

How did CCCN1CCC(NC(=S)Nc2ccc(C(=O)OCC)cc2)CC1 do in these assays?
Mcl1 Bid PPI: 84.3*; Mcl1-Noxa inh: 0.2; Mcl-1 Bim block: -5.0; MCL1-BIM inh: 5.1

What do the screens show for `Cc1ccc2cc3c(N)c(C(=O)Nc4c(C)[nH]c(=O)[nH]c4=O)sc3nc2c1`?
Mcl1 Bid PPI: -32.3; Mcl1-Noxa inh: 65.9*; Mcl-1 Bim block: -2.0; MCL1-BIM inh: 3.0

What do the screens show for `CN1CCc2c(sc(NC(=O)c3cc4cc([N+](=O)[O-])ccc4s3)c2C(N)=O)C1`?
Mcl1 Bid PPI: -23.1; Mcl1-Noxa inh: 4.0; Mcl-1 Bim block: 1.0

Results for O=c1/c(=C\c2ccc(O)cc2)sc2nc(-c3ccccc3)c(-c3ccccc3)n12 ?
Mcl1 Bid PPI: -15.9; Mcl1-Noxa inh: 13.8; MCL1-BIM inh: 1.9

Results for CCOC(=O)c1c2c3c(c(Cl)ccc3[nH]c1=O)C(=O)c1ccccc1-2 ?
Mcl1 Bid PPI: -37.3; Mcl1-Noxa inh: 42.9; Mcl-1 Bim block: 29.0

Results for CCC(C)(C)NC(=O)C(c1cccc(OC)c1OC)N(CCOC)C(=O)CCC(=O)Nc1cc(C)on1 (stereo unspecified) ?
MCL1-BIM inh: 2.0

Results for CS(=O)(=O)N1CCN(Cc2ccccc2C(F)(F)F)CC1 ?
Mcl1 Bid PPI: -5.0; Mcl1-Noxa inh: -0.3; Mcl-1 Bim block: -2.0; MCL1-BIM inh: 7.6

What do the screens show for `CCCn1cnnc1CNC(=O)C1CCC(=O)N(CCc2cccc(F)c2)C1` (stereo unspecified)?
MCL1-BIM inh: -1.0

Results for Cc1ccc(Nc2c([N+](=O)[O-])c(=O)n(C)c3ccccc23)cc1C ?
Mcl1 Bid PPI: 4.3; Mcl1-Noxa inh: 24.3; Mcl-1 Bim block: -2.0; MCL1-BIM inh: 6.6

Results for CCN(CC)c1ccc(NC(=O)c2ccc3c(c2)c(C)c(C)n3C)cc1 ?
Mcl1 Bid PPI: -4.3; Mcl1-Noxa inh: 76.8*; Mcl-1 Bim block: 0.0; MCL1-BIM inh: 5.8

Results for O=C(COC(=O)C1CCN(S(=O)(=O)c2cc([N+](=O)[O-])ccc2Cl)CC1)Nc1ncc(Cl)cc1Cl ?
Mcl1 Bid PPI: -9.7; Mcl1-Noxa inh: 69.1*; Mcl-1 Bim block: 0.0; MCL1-BIM inh: 33.0

Results for COc1ccccc1OC(=O)Nc1ccc(Cl)cc1 ?
MCL1-BIM inh: 46.7*

How did CCCCCN(C(=O)CCC(=O)OCC(=O)N1CCCC(C)C1)c1c(N)n(CCCC)c(=O)[nH]c1=O (stereo unspecified) do in these assays?
MCL1-BIM inh: -5.2

What do the screens show for `Cc1cc(C(=O)N/N=C/c2ccc(O)c(O)c2O)c(C)n1-c1ccccc1`?
Mcl1 Bid PPI: -114.3; Mcl1-Noxa inh: 72.5*; Mcl-1 Bim block: 2.0

How did COc1ccc(C(=O)NCCc2cccc(Cl)c2)cc1OC1CCN(C(C)=O)CC1 do in these assays?
MCL1-BIM inh: -22.2

How did Cc1ccc(NC(=O)c2cccc(S(=O)(=O)N3CCN(c4ccccc4)CC3)c2)nc1 do in these assays?
MCL1-BIM inh: 9.4
